In the supplement of paper PMC10811239:

tested on: LEGO organoid PTCC (PTEN-/-; TP53-/-; CDKN2A-/-; CDKN2B-/-); test: bioluminescence (viable cell) signal fold change after vs before treatment, normalised to DMSO (ratio); higher = more tumour cell growth / less inhibition; conditions: 10 µM; treatment time 6 days
Procedure: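 Luc2-labelled iPSC-derived glioblastoma-like organoids (LEGOs, genotypes PT = PTEN-/-;TP53-/-, PTCC = plus CDKN2A/B-/-, PTN = plus NF1-/-) were treated with 10 uM drug for 6 days (applied every other day) at 37 C. Bioluminescence imaging was done before treatment and 2 days after the last dose. BLI signals were normalised to the DMSO control on the same day and then to the pre-treatment signal (N=3).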

Compound | bioluminescence
Cc1oncc1C(=O)Nc1ccc(C(F)(F)F)cc1 [Leflunomide] | 1.3
CO[C@H]1/C=C/O[C@@]2(C)Oc3c(C)c(O)c4c(O)c(c(/C=N/N5CCN(C6CCCC6)CC5)c(O)c4c3C2=O)NC(=O)/C(C)=C\C=C\[C@H](C)[C@H](O)[C@@H](C)[C@@H](O)[C@@H](C)[C@H](OC(C)=O)[C@@H]1C [Rifapentine] | 0.434
FC(F)(F)C(Cl)Br (centres undefined) [Anestan] | 0.664
Cc1cc(C)nc(NS(=O)(=O)c2ccc(N)cc2)n1 [Sulfamethazine] | 0.645
CO[C@H]1/C=C/O[C@@]2(C)Oc3c(C)c(O)c4c(O)c(c(/C=N/N5CCN(C)CC5)c(O)c4c3C2=O)NC(=O)/C(C)=C\C=C\[C@H](C)[C@H](O)[C@@H](C)[C@@H](O)[C@@H](C)[C@H](OC(C)=O)[C@@H]1C [Rifampicin] | 0.603
CC(C)c1c(C(=O)Nc2ccccc2)c(-c2ccccc2)c(-c2ccc(F)cc2)n1CC[C@@H](O)C[C@@H](O)CC(=O)[O-].CC(C)c1c(C(=O)Nc2ccccc2)c(-c2ccccc2)c(-c2ccc(F)cc2)n1CC[C@@H](O)C[C@@H](O)CC(=O)[O-].[Ca+2] [Atorvastatin Calcium] | 0.222
Nc1nnc(-c2cccc(Cl)c2Cl)c(N)n1 [Lamotrigine] | 2.24
NCC[C@H](O)C(=O)N[C@@H]1C[C@H](N)[C@@H](O[C@H]2O[C@H](CN)[C@@H](O)[C@H](O)[C@H]2O)[C@H](O)[C@H]1O[C@H]1O[C@H](CO)[C@@H](O)[C@H](N)[C@H]1O.O=S(=O)(O)O.O=S(=O)(O)O [Amikacin disulfate] | 1.21
CCOc1nc2cccc(C(=O)O)c2n1Cc1ccc(-c2ccccc2-c2nn[nH]n2)cc1 [Candesartan] | 1.68
CCCCOc1ccc(C(=O)CCN2CCCCC2)cc1.Cl [Dyclonine hydrochloride] | 1.03
O=c1[nH]c(=O)n(C2CCCO2)cc1F (centres undefined) [Tegafur] | 1.14
CCC(CC)O[C@@H]1C=C(C(=O)O)C[C@H](N)[C@H]1NC(C)=O [Oseltamivir acid] | 0.404
CN(C)C(=N)NC(=N)N [Metformin] | 1.89
CO/N=C(\C(=O)N[C@@H]1C(=O)N2C(C(=O)[O-])=C(COC(C)=O)CS[C@H]12)c1csc(N)n1.[Na+] [Cefotaxime sodium] | 1.45
Cc1ccnc2c1NC(=O)c1cccnc1N2C1CC1 [Nevirapine] | 0.901
C=CC(=O)N1CCC[C@@H](n2nc(-c3ccc(Oc4ccccc4)cc3)c3c(N)ncnc32)C1 [Ibrutinib] | 1.87
C[N+](C)(C)CCO.[Cl-] [Choline chloride] | 0.614
CO[C@H]1C(=O)[C@]2(C)[C@@H](OC)C[C@H]3OC[C@@]3(OC(C)=O)[C@H]2[C@H](OC(=O)c2ccccc2)[C@]2(O)C[C@H](OC(=O)[C@H](O)[C@@H](NC(=O)OC(C)(C)C)c3ccccc3)C(C)=C1C2(C)C [Cabazitaxel] | 7.3
OC[C@H]1O[C@@H](n2cnc3c2NC=NC[C@H]3O)C[C@@H]1O [Pentostatin] | 0.797
CCN(CC)CCNC(=O)c1c(C)[nH]c(/C=C2\C(=O)Nc3ccc(F)cc32)c1C [Sunitinib] | 0.536

Compound | bioluminescence
CC[C@@]1(O)C(=O)OCc2c1cc1n(c2=O)Cc2cc3c(CN(C)C)c(O)ccc3nc2-1.Cl [Topotecan hydrochloride] | 0.236
Nc1cccc2c1CN(C1CCC(=O)NC1=O)C2=O (centres undefined) [Lenalidomide] | 4.82
NNC(=O)c1ccncc1 [Isoniazid] | 0.847
CCN(CC)CC(=O)Nc1c(C)cccc1C.Cl [Lidocaine hydrochloride] | 1.11
CNC(=O)c1cc(Oc2ccc(NC(=O)Nc3ccc(Cl)c(C(F)(F)F)c3)cc2)ccn1.Cc1ccc(S(=O)(=O)O)cc1 [Sorafenib tosylate] | 0.343
COc1ccccc1Oc1c(NS(=O)(=O)c2ccc(C(C)(C)C)cc2)nc(-c2ncccn2)nc1OCCO [Bosentan] | 1.68
CC(C)NCC(O)COc1ccc(CC(N)=O)cc1 (centres undefined) [Atenolol] | 0.484
NC(=O)c1ncn([C@@H]2O[C@H](CO)[C@@H](O)[C@H]2O)n1 [Ribavirin] | 1.89
C[C@]12C=CC(=O)C=C1CC[C@@H]1[C@@H]2C(=O)C[C@@]2(C)[C@H]1CC[C@]2(O)C(=O)CO [Prednisone] | 0.989
CCc1c(C)[nH]c2c1C(=O)C(CN1CCOCC1)CC2.Cl (centres undefined) [Molindone hydrochloride] | 1.39
COc1ccc(CNc2nc(N3CCC[C@H]3CO)ncc2C(=O)NCc2ncccn2)cc1Cl [Avanafil] | 0.873
CS(=O)(=O)CCNCc1ccc(-c2ccc3ncnc(Nc4ccc(OCc5cccc(F)c5)c(Cl)c4)c3c2)o1.Cc1ccc(S(=O)(=O)O)cc1.Cc1ccc(S(=O)(=O)O)cc1 [Lapatinib Ditosylate] | 1.03
C[C@]12C=CC(=O)C=C1CC[C@@H]1[C@@H]2[C@@H](O)C[C@@]2(C)[C@H]1CC[C@]2(O)C(=O)CO [Prednisolone] | 1.29
CC(C)Oc1ccc(-c2nc(-c3cccc4c3CC[C@@H]4NCCO)no2)cc1C#N [Ozanimod] | 0.828
COc1cc(C(=O)NCc2ccc(OCCN(C)C)cc2)cc(OC)c1OC.Cl [Trimethobenzamide hydrochloride] | 0.906
FC(F)(F)c1ccc(CNc2ccc(Cc3c[nH]c4ncc(Cl)cc34)cn2)cn1 [Pexidartinib] | 3.05
CCCN(CCC)S(=O)(=O)c1ccc(C(=O)O)cc1 [Probenecid] | 1.41
Nc1nc(=O)c2c(CCc3ccc(C(=O)N[C@@H](CCC(=O)[O-])C(=O)[O-])cc3)c[nH]c2[nH]1.Nc1nc(=O)c2c(CCc3ccc(C(=O)N[C@@H](CCC(=O)[O-])C(=O)[O-])cc3)c[nH]c2[nH]1.O.O.O.O.O.[Na+].[Na+].[Na+].[Na+] [Pemetrexed Disodium Hydrate] | 0.95
CC(C)(C)c1cc(C(C)(C)C)c(NC(=O)c2c[nH]c3ccccc3c2=O)cc1O [Ivacaftor] | 0.191
